# In PubChem BioAssay (NCI):
# The panel holds about 79,000 compounds, 15% with a hit somewhere; the sample as a whole holds those more often. Active and inactive are the calls of the source. No stated cut-off is given here; in the data, active means growth inhibition above about 70%; inactive means the rest.
# Assay: NCI Yeast Anticancer Drug Screen. Data for the sgs1 mgt1 strain (AID 161);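 further: 0% = growth of cultures given vehicle only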
# Settings: S. cerevisiae sgs1 mgt1 strain, at 50.0 µM, active compounds read high
# Method in brief: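 Yeast cells carrying a defined DNA-repair defect were exposed to test compounds. Growth inhibition was measured relative to vehicle-treated controls.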
row,Compound,growth inhibition
1,COc1ccc(OC)c2c(NCCNCCO)cc(NCCNCCO)nc12,-15.7% (inactive)
2,CC(=O)NNC(=S)N/C=C(\C#N)c1nc2ccccc2s1,-17.2% (inactive)
3,COc1ccc(Cc2cc3c(cc2OCCOC(C)=O)OCO3)cc1,10.4% (inactive)
4,NCCC(=O)NCCSSCCNC(=O)CCN,6.25% (inactive)
5,CCN1CCCC1CO (stereo not given),-10.1% (inactive)
6,Cc1cccc(/C=N/Nc2ccc([N+](=O)[O-])cc2[N+](=O)[O-])c1C,-5.1% (inactive)
7,N#Cc1c(-c2ccco2)cc(-c2ccccc2)[nH]c1=O,18.1% (inactive)
8,COc1ccc(C(C)Nc2cc(OC)c(OC)c(OC)c2)cc1 (stereo not given),-3.15% (inactive)
9,CC1=NN(C(=O)c2ccccc2O)C(=O)/C1=C/c1ccc(O)cc1,-15.5% (inactive)
10,[N-]=[N+]=NC12CC3C4CC5CC3C(C1)C(C5)C4C2,-6.65% (inactive)
11,C[N+](C)(CCCn1ccnc1[N+](=O)[O-])CCCn1ccnc1[N+](=O)[O-],14.8% (inactive)
12,O=C1C(=C(C(F)(F)Cl)C(F)(F)Cl)C2CCC1C2 (stereo not given),14.3% (inactive)
13,NC(=O)c1cc[n+](-c2ccc([N+](=O)[O-])cc2[N+](=O)[O-])cc1,27.2% (inactive)
14,O=C(/C=C(\Br)c1ccccc1)c1ccccc1,99.8% (active)
15,Cn1cc(C(=O)C2CCCCC2)ccc1=O,-2.6% (inactive)
16,N#CCC(=O)N1CCCC1,-3.8% (inactive)
17,CC/C(C)=N/NS(C)(=O)=O,-0.35% (inactive)
18,CCCCCCCCCCOc1ccc(OCCCCCCCCC)cc1,12.9% (inactive)
19,C=CCCCCCCCCC(=O)N1CCN(C)CC1,9.1% (inactive)
20,CC(Cc1cccc2ccccc12)(C(=O)O)C(=O)O,11.5% (inactive)

row,Compound,growth inhibition
1,Cc1ccc([N+](=O)[O-])cc1NC(=O)NCCCl,5.5% (inactive)
2,C=C1CC[C@H]2C(=O)OC(c3ccoc3)C[C@]2(C)C/C=C\C=C/1C(=O)OC (stereo not given in full),-19.8% (inactive)
3,O=C(CCC(=O)Nc1cc(Cl)ccc1Cl)CC(=O)c1ccc([N+](=O)[O-])cc1,4.35% (inactive)
4,O=c1c2ccccc2c(=O)n2n1CC=CC2,-1.75% (inactive)
5,CCCCN=C(C)CC(=O)CC(=O)c1ccccc1,44.4% (inactive)
6,CC(=N\N=C\c1ccccn1)/C(C)=N/N=C(C)/C(C)=N/N=C/c1ccccn1,7.9% (inactive)
7,CC(C)OP(=O)(c1ccccc1)c1ccc2c(c1)OCCOCCOCCOCCO2 (stereo not given),0.75% (inactive)
8,O=[N+]([O-])c1cc2c(cc1Br)C1C(C3C2C2(Cl)C(Cl)=C(Cl)C3(Cl)C2(Cl)Cl)C2(Cl)C(Cl)=C(Cl)C1(Cl)C2(Cl)Cl (stereo not given),24.6% (inactive)
9,CC1(C)OCC(C2OC3OC(C)(C)OC3/C2=N/NC(=O)c2cc3cc(OCc4ccccc4)ccc3[nH]2)O1 (stereo not given),39.6% (inactive)
10,CC(C(=O)O)N(C)C(=O)OCc1ccccc1 (stereo not given),1.55% (inactive)
11,OCc1ccc(CO)cc1,-15.6% (inactive)
12,Cc1ccc2c(c1)C(c1cccc3ccccc13)OC2=O (stereo not given),40.2% (inactive)
13,Cc1cn(-c2c(C)c(C)c(-n3c(C)ccc3C)c(C)c2C)cc1C,-6.2% (inactive)
14,CC12CC(=O)NC(=O)N1CCS2 (stereo not given),-1.85% (inactive)
15,CCOC(=O)Cc1cccnc1,-14.1% (inactive)
16,O=C(O)c1ccc([C@@H]2C(=O)N(O)[C@@H]3C=CC[C@@H]32)cc1,-7.45% (inactive)
17,NC1=NCC(c2ccccn2)C1c1ccc(F)cc1 (stereo not given),1.1% (inactive)
18,COc1ccc(N2C(=O)CC(c3cc(OC)c(OC)c(OC)c3)CC2=O)cc1,10.4% (inactive)
19,COC(=O)c1ccc(S(=O)(=O)O)cc1[N+](=O)[O-],2.5% (inactive)
20,NS(=O)(=O)c1ccc(N2C(=O)C(=O)N(c3ccccc3)C2=S)cc1,-16.2% (inactive)
